Bioassay records: PubChem BioAssay, several laboratories
Rows were chosen to be rich in hits. Some 7% of all compounds tested hit in one or more screens of this group.
rCAG RNA binder: r(CAG) repeat RNA binding; TO-PRO-1 dye displacement fluorescence; inhibition, % at 3 µM; 370,000 tested, 1.3% active;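 active = inhibition above the plate cutoff, the mean of all test compounds on that plate plus 3 SD, cut at about 35% in these data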;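 note: higher means more dye released from RNA so lower well fluorescence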
AHR act: activates the human aryl hydrocarbon receptor; P35869; AHR-responsive luciferase reporter cells, luminescence; activation, % at 5 µM; 320,000 tested, 2.5% active; AID 2796; in the data active = activation above about 47%
NR3A LBD binder: modulates the human NR3A ligand-binding domain; 340,000 tested, 2.5% active; Tm shift relative to glycine control, % at 25 µM; AID 1259313; NR3A LBD differential scanning fluorimetry, Tm shift; 0% = protein alone, 100% = glycine-bound protein;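 active = melting temperature shift of at least 10% of the positive control shift, at one fixed dose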
ADAM10 inh: inhibitors of human ADAM10; O14672; recombinant ADAM10, EDANS/DABCYL FRET peptide cleavage, 3 h; inhibition, % at 7 µM; 370,000 tested, 0.62% active; AID 720582;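 active = inhibition above a per-campaign cutoff equal to the mean of compounds falling between control-based bounds plus 3 SD, cut at about 20% in these data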
Target sequence (O14672 214-748 limits assumed): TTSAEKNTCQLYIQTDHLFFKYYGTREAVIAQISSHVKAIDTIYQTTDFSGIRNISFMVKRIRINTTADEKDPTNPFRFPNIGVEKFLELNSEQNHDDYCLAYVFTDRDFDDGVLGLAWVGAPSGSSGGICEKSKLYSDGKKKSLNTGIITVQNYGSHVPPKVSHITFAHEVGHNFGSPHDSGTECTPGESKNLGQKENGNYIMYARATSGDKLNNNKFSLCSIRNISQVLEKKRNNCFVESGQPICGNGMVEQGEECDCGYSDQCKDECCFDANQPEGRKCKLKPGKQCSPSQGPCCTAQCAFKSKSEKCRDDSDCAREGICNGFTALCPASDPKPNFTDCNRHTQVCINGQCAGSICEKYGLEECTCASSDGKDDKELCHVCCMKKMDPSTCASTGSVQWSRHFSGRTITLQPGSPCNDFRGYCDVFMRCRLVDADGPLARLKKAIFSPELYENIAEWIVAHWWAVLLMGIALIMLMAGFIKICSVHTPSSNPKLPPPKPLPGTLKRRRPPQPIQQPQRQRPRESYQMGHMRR
KLK7 zymogen act: proKLK7 (human) activation, primary screen; activation, % at 7 µM; P49862; purified proKLK7, EDANS-DABCYL substrate fluorescence; 100% is mature enzyme control, 0% vehicle; 370,000 tested, 0.9% active;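 active = activation above the mean of all tested compounds plus 3 SD, computed per campaign excluding outliers beyond control limits, cut at about 13% in these data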
ADAM17 inh: inhibitors of human ADAM17; P78536; recombinant ADAM17, EDANS/DABCYL FRET peptide cleavage; inhibition, % at 6.95 µM; 370,000 tested, 0.83% active;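 active = inhibition above the mean of compounds lying between control limits plus 3 SD, set per campaign, cut at about 8.5% in these data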
Numbers stand for hits; n = inactive; x = no result given.

SMILES	rCAG RNA binder	AHR act	NR3A LBD binder	ADAM10 inh	KLK7 zymogen act	ADAM17 inh
O=C1CCC2(CCC(c3ccccc3)CC2)N1CCCO (configuration not stated)	n	x	x	n	n	n
COC(=O)c1ccc(/C=N/NC(=O)CNc2cccc(C)c2)cc1	n	n	n	n	n	n
COC(=O)c1cc2c(c3c4cc(OC)ccc4n(S(=O)(=O)c4ccc(F)cc4)c13)C(=O)N(Cc1ccccc1)C2	n	x	x	n	n	n
COc1ccc(NC(=O)Nc2cc(C)ccc2F)cc1OC	n	52	n	n	n	n
COc1ccccc1NC(=O)c1cccc2c(Br)cccc12	n	53.1	n	n	n	n
CC(=O)Nc1ccc(N=C(C2=C(O)c3ccccc3C2=O)c2ccccc2)cc1	n	64.0	n	n	n	n
COc1cccc(/C=N/Nc2nc3ccccc3n3cnnc23)c1	n	57.5	n	n	n	n
Cc1ccc(NNC(=S)Nc2ccc(C(C)C)cc2)c(C)c1	n	66	n	n	n	n
COc1ccc(-c2cscc2N)cc1	n	x	x	n	n	n
O=C(NNC(=O)c1cccs1)c1ccc(Br)cc1	n	n	n	n	n	n
N#CN1CCC(NS(=O)(=O)c2cccc(C(F)(F)F)c2)CC1	x	x	x	n	x	n
Cc1cc(NC(=O)CSc2ccc3nnc(-c4cccs4)n3n2)no1	n	49	n	n	n	n
CC(N=c1ccccn1C(=O)Nc1ccc(Cl)cc1)c1ccco1 (configuration not stated)	x	n	24	x	x	x
CCSc1nc2sc3c(c2c(=O)[nH]1)CCc1ccccc1-3	n	57	n	n	n	n
Cc1cccc(-c2cc(C(=O)Nc3sc(C)c(C)c3C(N)=O)c3ccccc3n2)c1	n	n	14.7	n	n	n
O=C(Nc1cccc(S(=O)(=O)N2CCCCC2)c1)C1CCCC1	n	n	22	n	n	n
Cc1ccc(-c2cc(C(=O)Nc3sc4c(c3C(=O)NCc3ccco3)CCC4)[nH]n2)c(O)c1	n	n	21	n	n	n
O=C(CSc1cc(Cl)ccc1Cl)NC1CCCc2ccccc21 (configuration not stated)	n	n	n	n	n	n
CCOC(=O)CSc1nc2c(sc(=S)n2-c2ccccc2OC)c(=O)n1Cc1ccco1	n	n	19	n	n	n
CCN(C(=O)CSc1nnc(-c2cccnc2)n1Cc1ccco1)c1ccccc1C	n	x	x	n	n	n
O=C(NC(=S)Nc1cccc([N+](=O)[O-])c1)c1ccccc1	n	n	n	n	n	n
COc1ccc(NC(=O)Nc2cccc(OC)c2)cc1	n	n	25	n	n	n
Cc1ccc(-n2[nH]c(C)c(C=Nc3ccc(Br)cn3)c2=O)cc1	n	71	n	n	n	n
O=[N+]([O-])c1cc2c(ccc3occc32)o1	n	x	x	n	n	n
CC1CCCCN1C(=O)c1cc2ccccc2cc1O (configuration not stated)	n	n	n	n	n	n
SMILES	rCAG RNA binder	AHR act	NR3A LBD binder	ADAM10 inh	KLK7 zymogen act	ADAM17 inh
CN(C)C(=O)NCCCC#Cc1ccccc1	n	x	x	n	n	n
Cc1cccc(NC(=O)/C(C#N)=C/c2cn(CC(=O)NCc3ccco3)c3ccccc23)c1	n	n	n	n	n	n
CC1=CCC(/C=N\Nc2nnc3c(n2)[nH]c2ccccc23)CC1 (configuration not stated)	x	55	x	x	x	x
Cn1c(CC(=O)Nc2ccccc2)c(Sc2ccccc2)c2ccccc21	n	n	n	n	n	n
CCOC(=O)CCCNC(=O)OC1CC2CC1[C@H]1CCCCN1[C@H]2C (some centres not stated)	n	x	x	n	n	n
COc1cc2oc(=O)cc(-c3cccc(-c4ccc(C(F)(F)F)cc4)c3)c2c(OC)c1OC	n	x	16.8	n	n	n
O=C(NCCCn1ccnc1)c1cc([N+](=O)[O-])cc([N+](=O)[O-])c1	n	48	n	n	n	n
C/C(=N\NC(=O)CNc1cccc(C(F)(F)F)c1)c1ccc(Br)cc1	n	n	18	n	n	n
COc1ccc(-c2cc(C(=O)NN=Cc3ccc(C)s3)[nH]n2)cc1	n	x	x	n	n	n
Cc1oc(-c2ccc(C(F)(F)F)cc2)nc1CN(Cc1ccccn1)C[C@@H]1CCC(=O)N1	n	75.2	n	n	n	n
O=C(CSc1nc2ccccc2s1)NNC(=O)Nc1ccc(Cl)c(Cl)c1	n	n	26	n	n	n
COc1ccc(/C=N\NC(=O)CCc2c(C)n[nH]c2C)c(OC)c1OC	n	n	n	n	n	n
COc1ccc(C2=NN(C(C#N)c3ccc(OC)cc3)C(c3ccccc3)C2)cc1 (configuration not stated)	n	54	n	n	n	n
COc1ccc(NC(=O)CC2C(=O)Nc3ccccc3N2CC(=O)N2CCCC2)cc1 (configuration not stated)	n	74	n	n	n	n
O=C(Cc1csc(-c2ccccc2)n1)Nc1ccc(C(F)(F)F)cc1	n	55	13	n	n	n
CCCCCN1CCCCC(NC(=O)CSc2ccccc2)C1=O (configuration not stated)	n	x	x	n	n	n
CC(C)c1noc2ncc(C(=O)c3cc(Cl)cc(Cl)c3O)cc12	47	n	n	n	n	n
CCOc1ccccc1-c1nc(-c2cccc(Br)c2)no1	x	64	n	x	x	x
COc1cc(/C=C(\C#N)c2nc3ccccc3[nH]2)c([N+](=O)[O-])cc1OCc1ccccc1	n	88	n	n	n	n
COc1ccccc1Nc1nc(-c2cccc(N3C(=O)c4ccccc4C3=O)c2)cs1	n	n	15	n	n	n
COc1cccc2c1C(=O)c1ccc3ccccc3c1C2=O	x	62	n	x	x	x
Cc1ccc(NC(=O)Nc2cc(C(F)(F)F)c[nH]c2=O)cc1	n	n	24	n	n	n
COc1cc(/C=C2\NC(=S)N(C)C2=O)ccc1OCc1cccc(F)c1	n	n	n	n	n	n
CC(=O)Nc1ccc(S(=O)(=O)Nc2nc3ccccc3nc2Cl)cc1	n	n	37.7	n	n	n
O=C(Cc1sc(-c2ccccc2Cl)nc1-c1ccccc1)Nc1ccccc1	n	n	n	n	n	n
O=c1cc(N2CCN(c3cccc(Cl)c3Cl)CC2)[nH]c(=O)n1C1CCCCC1	x	x	x	n	x	n
Cc1cc(C)c(C)c(C(=O)CSc2nnc(-c3ccc4[nH]c(C)c(C)c4c3)o2)c1C	n	n	n	n	n	n
